Source: PubChem
Pf Dd2 growth – blocks in vitro growth of P. falciparum Dd2; P. falciparum Dd2 growth, SYBR Green, 72 h; Potency, µM (doses to about 28.9 µM), usual class: inhibitors; 120,000 compounds, 4.3% hits; AID 1347417; active = well fitted inhibition curve with a large enough effect; also: nearly all actives have a fitted effect of over 65% in size
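Readout: SYBR Green fluorescence, 485 nm excitation, 535 nm emission, after ~16 h lysis at 37C. Before that, Dd2-infected red cells (2.5% hematocrit) grew 72 h with compound, 29 uM top final concentration.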
Of the large screens only hits and unclear results are named; the others gave an inactive call. The sample as a whole holds a higher share of hits than the screen did.

O=C1CCSC2(C(=O)N(Cc3ccc(F)cc3)c3ccccc32)N1c1ccccc1 (configuration not stated)	none
CCOc1ccccc1CN1CCC2(CCN(CCC(C)C)CC2)Oc2ccccc21	Pf Dd2 growth 1µM
CC(C)c1ccc(N2C(=O)CSC23C(=O)N(Cc2cccc(F)c2)c2ccccc23)cc1 (configuration not stated)	none
COC[C@H]1CCCN1Cc1nc(C2(O)CCN(CC(C)C)CC2)cs1	none
O=c1c2nc(OCc3ccc4c(c3)OCO4)ccc2ncn1-c1ccccc1	none
CC(C)(C)OC(=O)N1CCC(c2c(C(=O)NCc3cccc(Cl)c3)cnn2-c2ccc(F)cc2)CC1	Pf Dd2 growth 11µM
CC1(C(=O)NCCCN2CCc3ccccc3C2)CCCCC(=O)N1 (configuration not stated)	none
O=C(c1ccccc1)N1CCN2C(=O)N(C3CCOCC3)C[C@H]2C1	none
Cc1cnn(C2(C(=O)O)CCN(S(=O)(=O)c3cnn(C)c3)CC2)c1	none
CCc1nc2c(=O)n(CC(=O)NCc3ccc(F)cc3Cl)nc(C)c2s1	none
COc1cc(CNC(C)C)ccc1OCC(O)CN1CCSCC1 (configuration not stated)	none
COc1ccc(C2=NOC3(CCN(Cc4ccc(F)cc4)C3)C2)cc1 (configuration not stated)	Pf Dd2 growth 3.98µM
Nc1nc(-c2cccc(CN3CCOCC3)c2)cc(N2CCCC2)n1	none
CC(C)Cn1c(CNC(=O)OC(C)(C)C)nc2cccnc21	none
COCC(=O)N1CC[C@@H](CC(=O)O)[C@@H](CCN2CCN(c3cccc(C(F)(F)F)c3)CC2)C1	none
Cc1ccc(NC(=O)Cn2ccn3nc(-c4ccccc4)c(CO)c3c2=O)cc1Cl	none
O=C(c1ccc(F)c(F)c1)N1CCN(C(=O)c2nnn3c2COC(c2ccccc2)C3)CC1 (configuration not stated)	none
O=C(CN1C(=O)C2(SCC(=O)N2c2ccc(F)c(F)c2)c2ccccc21)Nc1cccc(Cl)c1 (configuration not stated)	Pf Dd2 growth 13µM
Cc1ccc(C(=O)Nc2cccn3nc(C4CCC4)nc23)cc1C	none
CCc1nncn1C1CCN(C(=O)c2nn(C)c3ccccc23)C1 (configuration not stated)	none
CC(C)=CCn1c(-c2ccccc2Cl)cn2cc(C(=O)NCC(C)O)nc2c1=O (configuration not stated)	Pf Dd2 growth 10µM
COc1ccc(OCCn2c(C(C)Oc3ccccc3)nc3ccccc32)cc1 (configuration not stated)	none
COc1ccc(CN2C[C@@H](CO)[C@H](NC(=O)C3CCC3)C2)cc1	none
COc1ccc(F)c(CN2CCCN3CCC[C@H]3C2)c1Cl	Pf Dd2 growth 12.6µM
Cc1ccc(S(=O)(=O)N2CCCC(Cn3c(C)nc4cccnc43)C2)cc1Cl (configuration not stated)	Pf Dd2 growth 7.08µM
Cc1ccc(C)c(CN2CCC(CNC(=O)Nc3ccc(Br)cc3F)CC2)c1	Pf Dd2 growth 8.9µM
CC(C)N1CCC2(CC1)CN(C(=O)C1CCOCC1)Cc1ccccc1O2	none
CC[C@H]1CN(Cc2ccncc2)CC[C@H]1CC(=O)N1CCC(C(=O)OC)CC1	none
O=C1Nc2ccccc2CC12CCCN(CC1CCCCC1)C2 (configuration not stated)	none
CCCc1cc(C(=O)N2CC(=O)N(CC(C)C)CC(OCc3ccccc3F)C2)n(C)n1 (configuration not stated)	none
CCc1nc2c(c(-c3ccc(Cl)cc3)n1)CN(C(=O)Cc1cccc(Cl)c1)CC2	Pf Dd2 growth 4.5µM
Cc1oc2c(c1C(=O)N1CCSCC1)CN(Cc1cccc(F)c1)CC2	Pf Dd2 growth 11µM
O=C(CCCCCn1c(=O)[nH]c2ccccc2c1=O)N1CCN(c2cccc(C(F)(F)F)c2)CC1	none
CCC1CCCCN1S(=O)(=O)c1ccc(NC(=O)c2cc(=O)c3c(C)cc(C)cc3o2)cc1 (configuration not stated)	none
Cc1ccc(C(=O)CSc2nc3cc(C(=O)NC4CCCC4)ccc3c(=O)n2CC2CCCO2)cc1 (configuration not stated)	none
COc1ccc(C(=O)N2C[C@@H](CO)[C@H](c3ccncc3)C2)c(OC)c1	none
CCCC(=O)N1Cc2ccccc2CC2(CCN(Cc3ccc(O)cc3)C2)C1 (configuration not stated)	Pf Dd2 growth 12.6µM
Cn1c(=O)n([C@H]2CCCN(S(=O)(=O)Cc3ccccc3)C2)c2ncccc21	none
Cc1ccc(CNC(=O)c2cc3cn(C(C)C)cc3s2)o1	none
O=C(NCc1cccc(C(F)(F)F)c1)c1cccc2c1CCN2C(=O)C1CC1	none
COc1ccc(CCNC(=O)C2CCN(c3cn[nH]c(=O)c3)C2)cc1OC (configuration not stated)	none
C[C@@H]1CN(C2CCN(Cc3cnn(C)c3C3CC3)CC2)C[C@H](C)O1	none
CCn1cc(S(=O)(=O)N2CC(N(C)Cc3cccnc3)C2)cn1	none
CCOc1ccccc1C1C(C(=O)Nc2ccccc2OC)=C(C)Nc2nc3ccccc3n21 (configuration not stated)	none
CC(=O)Nc1cc(-c2cc(C(=O)NCc3cccnc3)c3c(c2)N(C)CCO3)ccn1	none
Cc1ccsc1C(=O)N1CCC(O)(c2ccccc2)[C@H](N(C)C)C1 (some centres not stated)	none
CCN(C1CCOCC1)C1CN(C(=O)c2cccs2)C1	none
CCN1C(=O)CN(C(=O)c2ccoc2)CC12CCOCC2	none
CCN1CCC(c2nc3ccc(F)cc3c(=O)[nH]2)CC1	none
CCOc1ccc(NC(=O)c2c(NCc3ccc(C)o3)sc3c2CCC(C)C3)cc1 (configuration not stated)	Pf Dd2 growth 11µM
COc1ccccc1C(=O)N1CCN(C(=O)c2nnn3c2COC(c2ccc(C)cc2)C3)CC1 (configuration not stated)	none
CCS(=O)(=O)N[C@@H]1CN(Cc2ccccc2)C[C@H]1CN(C)C	none
O=C(c1ccc2c(c1)N(Cc1ccccc1)C(=O)c1ccccc1S2(=O)=O)N1CCCCCC1	Pf Dd2 growth 4µM
O=C(c1ccc2c(c1)N(Cc1cccc(Cl)c1)C(=O)c1ccccc1S2(=O)=O)N1CCCCC1	none
CCc1nnc(SCC(=O)Nc2ccc(OC)c(OC)c2)c2cc3occc3n12	none
O=C1CSC2(C(=O)N(Cc3cccc(C(F)(F)F)c3)c3ccccc32)N1c1ccc(F)c(F)c1 (configuration not stated)	Pf Dd2 growth 11µM
Cn1cc(CN2C[C@H](C(=O)Nc3ccc(F)cc3)C[C@@H]2c2cccc(C(F)(F)F)c2)cn1	none
O=C(c1cc(-c2ccc(F)cc2)n[nH]1)N1CC2CC(C1)[C@H]1CCCC(=O)N1C2 (some centres not stated)	none
CN1CC(=O)N(C2CCNCC2)Cc2c(NCCCc3ccccc3)ncnc21	none
COc1ccc(C(C)=O)cc1CSc1nc(NCCc2ccccc2)c2ccccc2n1	Pf Dd2 growth 11µM
O=C(Nc1c(C(=O)N2CCN(c3ccccc3F)CC2)oc2ccccc12)c1ccco1	none
Cn1cc(CNCC2(COc3ccc(C(F)(F)F)cn3)C[C@@H](O)[C@@H](O)C2)cn1 (some centres not stated)	none
O=C(C1CCCC1)N1CC2(CCNC2)OCc2ccccc21 (configuration not stated)	none
Cc1c(C(=O)Nc2cc(F)ccc2F)sc2nc(-c3ccc(F)cc3)cn12	none
CCOc1ccccc1NC(=O)N1CCCCCCN(C)C(=O)[C@H]2CCC[C@H]21	Pf Dd2 growth 11µM
Cc1ccnn1CCC(=O)Nc1nn(C)c2cccc(N3CCOCC3)c12	none
CSc1ccc(CCNC(=O)c2ccc3c(Cl)c4c(nc3c2)CCCC4)cc1	none
Cc1[nH]ncc1CNC(=O)C1(Cc2ccccc2)CCCCC(=O)N1 (configuration not stated)	none
